Measured values as given in PubChem BioAssay.
The source made the active and inactive calls.

test system: not listed separately; assay: blood-stage malaria parasite viability loss – strain 3D7, DAPI fluorescence, 100 nL, primary screen (AID 1184);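 note: parasites grown inside human red blood cells in medium with human serum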; details: P. falciparum 3D7 growth, 3 d, higher = more signal

Row | SMILES | z-score
1 | CC(=O)OC[C@H]1O[C@H](C#CCCc2ccccc2)C=C[C@@H]1OC(C)=O | 0.972
2 | CN1CCc2nc(-c3ccccc3)c(-c3ccccc3)cc2C1 | 0.309
3 | CC(CCC(=O)OC[C@H]1O[C@H](C#Cc2ccccc2)C=C[C@@H]1Oc1ccc(C)cc1)=NOC[C@@H](C)[C@H](OCc1ccccc1)C(C)C | -0.0982
4 | COCCNC(=O)OCC1CCCC2(CC(OC(=O)NCc3cccc4ccccc34)CC(CCC(=O)N[C@@H](C)C(=O)OC)O2)O1 (stereo not given in full) | -1.85
5 | CC(C)CN1CCc2nc(-c3ccccc3)c3c(c2C1)CO[C@@H](C)C3 | -0.927
6 | CC(CCN1CCCCc2nc(C)c(C)cc21)=NOC[C@@H](O)[C@H]1O[C@@H]2OC(C)(C)O[C@@H]2[C@H]1O | 0.027

target: Homeobox protein Hox-A13 (Mus musculus) (UniProt Q62424); assay: disruptors of Hoxa13 oligonucleotide interaction – biochemical, fluorescence polarization, labeled oligonucleotide, primary screen (AID 1185); details: Hoxa13:DNA binding, 15 min, higher = more signal, called active from +8 up or from −8 down
Sequence (Q62424 whole entry, looked up): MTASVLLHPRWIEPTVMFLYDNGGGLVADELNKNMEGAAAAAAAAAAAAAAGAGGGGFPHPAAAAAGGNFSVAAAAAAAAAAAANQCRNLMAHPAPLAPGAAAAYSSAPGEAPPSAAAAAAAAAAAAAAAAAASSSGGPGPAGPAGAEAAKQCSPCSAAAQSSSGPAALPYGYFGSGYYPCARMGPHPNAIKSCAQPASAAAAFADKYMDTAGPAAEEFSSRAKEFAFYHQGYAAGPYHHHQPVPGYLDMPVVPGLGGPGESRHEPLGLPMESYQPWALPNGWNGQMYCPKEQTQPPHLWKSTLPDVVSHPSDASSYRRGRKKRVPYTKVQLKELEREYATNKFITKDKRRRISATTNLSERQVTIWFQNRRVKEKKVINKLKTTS

Row | SMILES | z-score
7 | C#CCCCON=C1C[C@@H](O)[C@@H](O)[C@@H]2[C@@H]3C(=O)N([C@@H](C)c4ccccc4)C(=O)[C@@H]3CC[C@@H]12 | -2.28 (inactive)
8 | COc1cccc([C@H]2Oc3ccc(OC)cc3C(=NO[C@@H](C)c3cc(-c4c(C)cc(C)cc4C)no3)[C@@H]2O)c1 | 0.621 (inactive)
9 | CO[C@@H]1COC(=O)[C@H](COCc2ccccc2)NC(=O)CC=C[C@@H](C)[C@H](OC)COC(=O)[C@@H](C)NC(=O)CC=C[C@H]1C | -1.83 (inactive)
10 | CC(=O)OC[C@H]1O[C@H](CC=NOCC[C@@H]2C=C[C@H](OC(C)=O)[C@@H](COC(C)=O)O2)C=C[C@@H]1OC(C)=O | -0.963 (inactive)
11 | CCN(CC)CC(O)CN1CCCCc2nc(C)c(C)cc21 (stereo not given) | -1.17 (inactive)
12 | CC(=O)OC[C@H]1O[C@H](CCON=C(C)C)C=C[C@@H]1OC(C)=O | 0.389 (inactive)
13 | CCOC(=O)[C@H](Cc1ccccc1)NC(=O)CCC1CC(OC(=O)NCCc2ccc(F)cc2)CC2(CCCC(COC(=O)NCCOc3ccccc3)O2)O1 (stereo not given in full) | -2.88 (inactive)
14 | COC(=O)[C@@H]1CC[C@H](C)[C@@H](c2ccc(C)cc2)N1C(=O)c1ccc(C=NO[C@@H](C)c2cc(-c3c(C)cc(C)cc3C)no2)cc1 | 0.492 (inactive)
15 | CCCC[C@H]1CN2[C@@H](CC[C@@H](C)[C@@H]2c2ccc(Br)cc2)C(=O)O1 | -3.59 (inactive)
16 | C=CC[C@@H]1C=CC(ON=C(C)C)[C@@H](CO)O1 (stereo not given in full) | 2.62 (inactive)
17 | CCOC(=O)[C@H](Cc1ccccc1)NC(=O)CCC1CC(OC(=O)NCc2ccc3c(c2)OCO3)CC2(CCCC(COC(=O)NCCc3ccc(Cl)cc3)O2)O1 (stereo not given in full) | -1.76 (inactive)
18 | CCN1C(=O)[C@H]2[C@H]3[C@H](O)[C@H](O)CC(=NOCC(C)C)[C@H]3CC[C@H]2C1=O | 0.204 (inactive)
19 | CON=C[C@@H](OC)[C@H](C)C=CCC(=O)OC | -0.326 (inactive)
20 | CC(CCN1CCc2nc(-c3ccccc3)c(-c3ccccc3)cc2C1)=NO[C@H](C)c1cn([C@H](CO)Cc2ccccc2)nn1 | -5.22 (inactive)
21 | CCOC(=O)[C@H](Cc1ccccc1)NC(=O)CCC1CC(OC(=O)NCc2cccc3ccccc23)CC2(CCCC(COC(=O)NCCOc3ccccc3)O2)O1 (stereo not given in full) | -2.04 (inactive)
22 | CC(=O)OC[C@H]1O[C@H](CC=NO[C@@H](C)c2cn([C@H](CO)Cc3ccccc3)nn2)C=C[C@@H]1OC(C)=O | -0.583 (inactive)
23 | COc1ccc(OC[C@H]2CN3[C@@H](CC[C@@H](C)[C@@H]3c3ccc(Br)cc3)C(=O)O2)cc1 | -0.626 (inactive)
24 | CCc1cc2c(nc1CC)CCN(CCC(C)=NOCC[C@@H]1C=C[C@H](OC(C)=O)[C@@H](COC(C)=O)O1)C2 | -5.38 (inactive)
25 | CO[C@H]1COC(=O)CC=C[C@H](C)[C@H](OC)COC(=O)[C@@H](C)NC(=O)CC=C[C@@H]1C | -0.75 (inactive)
26 | Cc1cc2c(nc1C)CCCCN2CC(O)CN1CCCc2nc(-c3ccc(Br)cc3)ccc21 (stereo not given) | -4.77 (inactive)
27 | CC(CCN1CCCc2nc(C)c(C)cc21)=NO[C@H](C)c1cn([C@@H]2COC[C@H]2O)nn1 | -6.65 (inactive)
28 | Cc1ccc(C(C)C)n1C(=O)OC(C)(C)C | 0.936 (inactive)
29 | COC(=O)[C@@H]1CC[C@H](C)[C@@H](c2ccc(Br)cc2)N1C(=O)C(F)(F)F | -0.733 (inactive)
30 | O=C1[C@H]2[C@H]3[C@H](O)[C@H](O)CC(=NOCc4ccccc4)[C@@H]3CC[C@H]2C(=O)N1c1cccc(Oc2ccccc2)c1 | -1.24 (inactive)
